Several values for one entry are separate records, joined by “and”; a condition that tells them apart may be missing. Identical values can stand only once. Results filed as inconclusive are left out. Activity calls are given as the source filed them. Calls follow the shape of the dose curve; as a rule, active = well fitted inhibition curve with a large enough effect; inconclusive = small, poorly fitted or top-dose-only effect; inactive = flat fitted curve, though single readings scatter. Where a SMILES comes first, the peptide text is derived from it.
Experiments:
Assay in all cases: Cytotoxic Profiling of Annotated Libraries Using Quantitative High-Throughput Screening (AID 1296008); also: nearly all actives have a fitted effect of over 60% in size
Conditions in all cases: Five cell lines viability, CellTiter-Glo ATP luminescence, 48-72 h; max response: active compounds read low
CRL-7250 = normal cell line; tested on: CRL-7250
Summary of the method: (§1)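 Cells exposed to compounds for 48 or 72 hr at 37 degrees Celsius. Viability read as ATP-coupled luminescence with CellTiter-Glo after 10 min at room temperature.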

HEK293 = tested on: HEK293
Summary of the method: as §1

HaCat = tested on: HaCat
Summary of the method: as §1
% is scaled to controls: 0 for no effect and ±100 for the full control effect; potency is read from the fitted curve at half-maximal effect.

C/C=C/C1=CC2=CC(=O)C(C)(O)C(OC(=O)c3c(C)cc(O)cc3O)C2CO1 (configuration not stated)
inactive: max response (CRL-7250) 1.95% | outcome (HEK293) | outcome (HaCat)

CC1CCC2C(C)(C)C(O)CCC2(C)C12Cc1c(O)cc3c(c1O2)C(N)=NC3 (configuration not stated)
inactive: max response (CRL-7250) -9.29% | outcome (HEK293) | outcome (HaCat)

CC1[C@@H](O)[C@@H](O)C2[C@]3(C)C(C[C@H]4OC(=O)[C@H](O)[C@]1(O)[C@@]24C)C(C)(O)C[C@H](O)[C@H]3O (some centres not stated)
inactive: outcome (CRL-7250) | outcome (HEK293) | outcome (HaCat)

C=C1C[C@]23C[C@H]1CC[C@H]2[C@@]12C=C[C@H](O)[C@@](C)(C(=O)O1)[C@H]2[C@@H]3C(=O)O
inactive: max response (CRL-7250) -5.97% | outcome (HEK293) | outcome (HaCat)

C=C1C(O[C@@H]2O[C@H](CO)[C@@H](O)[C@H](O)[C@@H]2O)CC2C(C)(C)C(O)CCC2(C)C1CC/C(C)=C\CO (some centres not stated)
inactive: max response (CRL-7250) -10.8% | outcome (HEK293) | max response (HaCat) -5.23%

O=C(O)c1cnn(-c2nc3cc(OC(F)(F)F)c(Cl)cc3[nH]2)c1
inactive: max response (CRL-7250) -25.2% | outcome (HEK293) | max response (HaCat) 3.71%

COc1ccc2c(c1)OC[C@]1(O)c3cc4c(cc3O[C@H]21)OCO4
inactive: max response (CRL-7250) -0.876% | outcome (HEK293) | outcome (HaCat)

CCNC(=O)CCC/C=C\C[C@@H]1[C@@H](/C=C/C(O)CCc2ccccc2)[C@@H](O)C[C@@H]1O (some centres not stated)
inactive: outcome (CRL-7250) | outcome (HEK293) | outcome (HaCat)

C[C@@H](Nc1cc(NS(=O)(=O)N2CCC2)nc(SCc2cccc(F)c2F)n1)[C@@H](O)CO
inactive: max response (CRL-7250) 3.18% | outcome (HEK293) | max response (HaCat) 1.29%

O=C(O)[C@H]1CCCC[C@H]1C(=O)N1CCc2ccccc2[C@H]1CN1C(=O)c2ccccc2C1=O
inactive: max response (CRL-7250) 1.46% | outcome (HEK293) | outcome (HaCat)

COc1cc(C(O)C(CO)Oc2ccc(CCCO[C@@H]3O[C@@H](C)[C@H](O)[C@@H](O)[C@H]3O)cc2OC)ccc1O (some centres not stated)
inactive: outcome (CRL-7250) | outcome (HEK293) | outcome (HaCat)

C=C[C@H]1[C@H](O[C@@H]2O[C@H](CO)[C@@H](O)[C@H](O)[C@H]2O)OC=C(C(=O)OC)[C@H]1C[C@@H]1N[C@H](C(=O)O)Cc2c1[nH]c1ccccc21
inactive: max response (CRL-7250) 2.01% | outcome (HEK293) | outcome (HaCat)

COC1(CC(C)C)NC(=O)C(O)(Cc2ccccc2)NC1=O (configuration not stated)
inactive: max response (CRL-7250) 2.47% | outcome (HEK293) | outcome (HaCat)

CC(C)C1(O[C@@H]2O[C@H](CO)[C@@H](O)[C@H](O)[C@H]2O)CC=C(CO)CC1 (some centres not stated)
inactive: outcome (CRL-7250) | outcome (HEK293) | outcome (HaCat)

C=CC1C(O[C@@H]2O[C@H](CO)[C@@H](O)[C@H](O)[C@H]2O)OC=C(C(=O)OC)C1CC(=O)O (some centres not stated)
inactive: outcome (CRL-7250) | outcome (HEK293) | outcome (HaCat)

COc1cc(C2c3cc(O)c(OC)cc3CC(CO)C2CO)ccc1O (configuration not stated)
inactive: outcome (CRL-7250) | outcome (HEK293) | outcome (HaCat)

C=CC(C)(O)CC/C=C(/C)C(=O)OC1C(OC2OCC(OC3OC(CO)C(O)C(O)C3O)C(OC3OCC(O)C(OC4OC(C)C(O)C(O)C4O)C3O)C2O)COC(OC(=O)C23CCC(C)(C)CC2C2=CCC4C5(C)CCC(OC6OC(CO)C(OC7OC(CO)C(O)C(OC8OCC(O)C(O)C8O)C7O)C(O)C6O)C(C)(C)C5CCC4(C)C2(C)CC3O)C1O (configuration not stated)
inactive: outcome (CRL-7250) | outcome (HEK293) | outcome (HaCat)

O=C(/C=C/c1ccc(O)cc1)OC[C@]12O[C@H]1[C@@H](O)[C@@H]1C=CO[C@@H](O[C@@H]3O[C@H](CO)[C@@H](O)[C@H](O)[C@H]3O)[C@@H]12
inactive: max response (CRL-7250) -7.12% | outcome (HEK293) | outcome (HaCat)

C=C(C)C1CC2(CO)C(=CC1=O)CCC(O)C2C (configuration not stated)
inactive: max response (CRL-7250) 3.39% | outcome (HEK293) | max response (HaCat) -2.77%

C=C1CC[C@@H]2[C@](C)(CC[C@H](O)[C@@]2(C)CCC=C(C)C)[C@@H]1Cc1c[nH]c2ccccc12
inactive: max response (CRL-7250) -8.3% | outcome (HEK293) | max response (HaCat) -2.84%

CC1CCC2(C)C(CC(O)C(O)C23CO3)C1(C)CCC1=CC(=O)OC1O (configuration not stated)
inactive: max response (CRL-7250) -22% | outcome (HEK293) | outcome (HaCat) inactive; activator

OCc1ccccc1O[C@@H]1O[C@H](CO)[C@@H](O)[C@H](O)[C@H]1O
inactive: max response (CRL-7250) -0.323% | outcome (HEK293) | max response (HaCat) -0.335%

C=C1C2(CCC(=O)OC2(C)C)CC(OC(=O)/C(C)=C/C)C2(C)C13OC14C(=O)OC(C)(C(=O)C12C(=O)OC4C)C3OC(C)=O (configuration not stated)
inactive: outcome (CRL-7250) | outcome (HEK293) | outcome (HaCat)

COc1cc(C2Oc3c(O)cc(CCCO)cc3C2CO)ccc1O[C@H]1O[C@H](C)[C@@H](O)[C@H](O)[C@@H]1O (some centres not stated)
inactive: max response (CRL-7250) 0.29% | outcome (HEK293) | max response (HaCat) 3.18%

COC(=O)C1=CO[C@@H](O[C@@H]2O[C@H](COC(=O)/C=C/c3cc(OC)c(O)c(OC)c3)[C@@H](O)[C@H](O)[C@H]2O)[C@@H]2C(CO)=CC[C@H]12
inactive: max response (CRL-7250) -6.59% | outcome (HEK293) | outcome (HaCat)

C#C[C@]1(O)CC[C@H]2[C@@H]3CCC4=C/C(=N/O)CC[C@@H]4[C@H]3CC[C@@]21CC
inactive: max response (CRL-7250) 4.4% | max response (HEK293) -0.147% | max response (HaCat) -21.3%

CC1(C)CCCC2(C)C3=C(C(=O)OC3O)C(O)CC12 (configuration not stated)
inactive: max response (CRL-7250) -10.8% | outcome (HEK293) | outcome (HaCat)

COc1c(C(CC(C)C)OC(C)=O)ccc(Oc2c(O)cc(C)cc2/C=C/C(C)=O)c1C(=O)O (configuration not stated)
inactive: max response (CRL-7250) -10.2% | outcome (HEK293) | max response (HaCat) -7.86%

COc1cc(/C=C/C(=O)OC2[C@H](O)CC(O)(C(=O)O)C[C@H]2O)ccc1O (some centres not stated)
inactive: max response (CRL-7250) 3.9% | outcome (HEK293) | outcome (HaCat)

COC(=O)[C@@H]1C2CC3c4[nH]c5ccccc5c4CCN3CC2CC[C@@H]1O (some centres not stated)
inactive: outcome (CRL-7250) | outcome (HEK293) | max response (HaCat) -0.215%

Cc1nn(C)c(COc2ccc(N3CCN(S(=O)(=O)N(C)C)CC3)cc2)c1-c1cccc2c(CCCOc3cccc4ccccc34)c(C(=O)O)n(CCN3CCOCC3)c12
inactive: max response (CRL-7250) -5.39% and -9.48% | outcome (HEK293) | outcome (HaCat)

CC/C=C/CC1=C(CCCCCCCC(=O)O)CCC1=O
inactive: max response (CRL-7250) 0.164% | outcome (HEK293) | outcome (HaCat)

CC(O)(CC(=O)O)CC(=O)O[C@@H]1[C@@H](O)[C@H](OCCc2ccccc2)O[C@H](CO)[C@H]1O (some centres not stated)
inactive: max response (CRL-7250) -0.691% | outcome (HEK293) | max response (HaCat) -14.4%

CC1(C)CC2C(O)C3=C(CC(C)(O)C2C1)C(=O)OC3O (configuration not stated)
inactive: max response (CRL-7250) -0.0685% | outcome (HEK293) | outcome (HaCat)

CC(C)=CCC[C@](C)(O[C@@H]1O[C@H](CO[C@@H]2OC[C@@H](O)[C@H](O)[C@H]2O)[C@@H](O)[C@H](O)[C@H]1O)[C@H]1CC[C@]2(C)[C@@H]1[C@H](O)C[C@@H]1[C@@]3(C)CC[C@H](O[C@@H]4O[C@H](CO)[C@@H](O)[C@H](O)[C@H]4O[C@@H]4O[C@H](CO)[C@@H](O)[C@H](O)[C@H]4O)C(C)(C)[C@@H]3CC[C@]12C
inactive: outcome (CRL-7250) | outcome (HEK293) | max response (HaCat) -10.6%

COCCCNCC1COc2ccccc2O1 (configuration not stated)
inactive: max response (CRL-7250) 1.45% | outcome (HEK293) | outcome (HaCat)

COCCN(C)Cc1ccc2nc3sc(C(=O)N(C)C4CCCCC4)cn3c2c1
inactive: outcome (CRL-7250) | outcome (HEK293) | max response (HaCat) -3.7%

NS(=O)(=O)OC[C@@H]1C[C@@H](n2ccc3c(N[C@H]4CCc5ccccc54)ncnc32)C[C@@H]1O
active: Potency (CRL-7250) 1.3 µM and 651 nM | Potency (HEK293) 291 nM and 366 nM | Potency (HaCat) 5.17 µM

CC(=C/C(=O)O)/C=C/[C@]1(O)[C@@]2(C)CO[C@]1(C)C[C@H](O[C@@H]1O[C@H](CO)[C@@H](O)[C@H](O)[C@H]1O)C2
inactive: max response (CRL-7250) 1.76% | outcome (HEK293) | outcome (HaCat)

NCc1c[nH]c(=S)n1C1CCc2c(F)cc(F)cc2C1 (configuration not stated)
inactive: max response (CRL-7250) -1.6% | outcome (HEK293) | outcome (HaCat)

CO[C@@]12CC3[C@@H]([C@@H](O)[C@@H](OC(C)=O)C4[C@](C)(COC(C)=O)CCC[C@]34C)[C@@H](C)C1=CC(=O)O2 (some centres not stated)
inactive: outcome (CRL-7250) | outcome (HEK293) | max response (HaCat) 3.42%

CC12CCC3c4ccc(O)cc4CCC3C1CCC2OC1OC(C(=O)O)C(O)C(O)C1O (configuration not stated)
inactive: outcome (CRL-7250) | outcome (HEK293) | max response (HaCat) 2.12%

CC(CO[C@@H]1O[C@H](COC(=O)/C=C/c2ccc(O)c(O)c2)[C@@H](O)[C@H](O)[C@H]1O)C1(O)COC(=O)C1 (some centres not stated)
inactive: max response (CRL-7250) -2.89% | outcome (HEK293) | max response (HaCat) 3.48%

C=CC1C(O[C@@H]2O[C@H](CO)[C@@H](O)[C@H](O)[C@H]2O)OC=C(C(=O)OC)C1Cc1nccc2c1[nH]c1ccccc12 (some centres not stated)
inactive: max response (CRL-7250) 3.98% | outcome (HEK293) | max response (HaCat) 1.01%

O=C(c1ccccn1)c1cnn2c(-c3ccncc3)ccnc12
inactive: max response (CRL-7250) 3% | outcome (HEK293) | outcome (HaCat)

C[C@@H](O)[C@H](N)C(=O)N1CCC[C@H]1C(=O)N1CCC[C@H]1C(=O)N[C@H](C(N)=O)[C@@H](C)O (H-TPPT-NH2)
inactive: outcome (CRL-7250) | outcome (HEK293) | outcome (HaCat)

NCCCC[C@H](NC(=O)[C@@H]1Cc2ccccc2CN1C(=O)CCC(=O)c1ccccc1)C(=O)NCC(c1ccccc1)c1ccccc1
inactive: outcome (CRL-7250) | outcome (HEK293) | outcome (HaCat)

CC(=O)OC[C@@]12[C@H](O)C[C@]3(C)C(=CCC4[C@@]5(C)CC[C@H](O[C@@H]6O[C@H](C(=O)O)[C@@H](O[C@@H]7O[C@H](CO)[C@@H](O)[C@H](O)[C@H]7O)[C@H](O)[C@H]6O[C@@H]6O[C@H](CO)[C@@H](O)[C@H](O)[C@H]6O)[C@](C)(CO)C5CC[C@]43C)[C@@H]1CC(C)(C)[C@@H](OC(C)=O)[C@@H]2O (some centres not stated)
inactive: outcome (CRL-7250) | outcome (HEK293) | outcome (HaCat)

CC1(CO)CC[C@]2(C(=O)O[C@@H]3O[C@H](CO)[C@@H](O)[C@H](O)[C@H]3O)CC[C@]3(C)C(=CCC4[C@@]5(C)CC[C@H](O[C@@H]6O[C@H](C(=O)O)[C@@H](O)[C@H](O)[C@H]6O)C(C)(C)C5CC[C@]43C)C2C1 (some centres not stated)
inactive: max response (CRL-7250) -1.41% | outcome (HEK293) | max response (HaCat) 1.75%

Source: PubChem BioAssay (NCATS)
